This is part of a sample that, as a whole, favours compounds with a hit. Of some 83,000 tested, about 20% had one in any assay.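 Assay: single dose, 48 h. Readout: percent growth (0 = no net growth; negative = cell death). Active: <10.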 Values without a mark were called inactive. Activity calls are given as the source filed them.

This experiment has as its system OVCAR-5 ovarian. Nature of the experiment: NCI-60 one-dose screen, 48 h (100 = growth as untreated, 0 = no growth, -100 = all killed). Conditions: 10 µM.
On to `CC1(c2ccccc2)NC(=O)N(CC(=O)Nc2ccc(C(=O)/C=C/c3ccc(Br)cc3)cc2)C1=O` (configuration not stated), for which the growth was 76%. The value for `Cc1ccn2c(C(=O)c3ccccc3)cc(-c3cc(-c4ccc(N(C)C)cc4)c(C#N)c(N)n3)c2c1` was 83.4%; that for `COc1ccc(C(=O)/C=C/c2cc(C(F)(F)F)cc(C(F)(F)F)c2)cc1S(N)(=O)=O` was -93.6% (active); that for `COc1cccc2nc(Nc3ccc(F)c(NC(=O)c4ccc(CN5CCN(C)CC5)c(C(F)(F)F)c4)c3)ccc12` was 72.5%. The value for `O=C(Nc1cccc(C(F)(F)F)c1)c1cncc(C#Cc2cnc3ccc(N4CCOCC4)nn23)c1` was 1.83% (active).

As to `O=C(CNc1nc(-c2ccccc2)cs1)Nc1ccc([N+](=O)[O-])cc1`, the growth is -39.6% (active).

As to `COC[C@@H](CC(C)C)N=C1N/C(=C\c2ccc3ncsc3c2)C(=O)N1C`, the growth was -6.76% (active). `COc1ccsc1/C=N/NC(=O)c1[nH]c2ccc(Br)cc2c1-c1ccccc1`: the growth is 26.6%. `CCOC(=O)C1NN(c2ccc(S(N)(=O)=O)cc2)c2nc3nc(-c4cccs4)cc(-c4cccs4)c3c(=O)n21` (configuration not stated): the growth is 100%. For `Nc1cc(-c2cccc(C(=O)NCc3ccc4c(c3)OCO4)c2)ccn1`, the growth is 121%. For `O=c1c2ccccc2nc(COc2ccccc2)n1/N=C/c1ccc(N2CCCC2)cc1`, the growth was 96.6%. The value for `O=C(CNc1nc(-c2ccccc2)cs1)Nc1cccc([N+](=O)[O-])c1` was -92.8% (active); that for `C#CCNC(=O)[C@]12CCC(C)(C)C[C@H]1C1=CC[C@@H]3[C@@](C)(CCC#N)[C@H](C(=C)C)CC[C@@]3(C)[C@]1(C)CC2` was 77.4%; that for `Cc1ccc(/C(CSc2nnc(-c3c[nH]c4ccccc34)n2-c2ccccc2)=N/O)cc1` was -48.9% (active). With `COC1=C[C@]23CCC(=O)N2CCc2cc4c(cc2[C@@H]3[C@@H]1OC(=O)CCCC(C)C)OCO4` the figure was 78.4%; with `Cc1ccc(-c2nc3ccc(C(=O)N=Nc4c(O)[nH]c5ccc([N+](=O)[O-])cc45)cc3[nH]2)cc1`, 101%. With `Cc1ccc(-c2nc(Nc3ccccc3C(=O)O)c3ccccc3n2)cc1` the figure was 65.9%. On to `CN(C)c1ccc(/C=C/C(=O)c2ccc(NC(=O)CN3C(=O)NC(C)(c4ccccc4)C3=O)cc2)cc1` (configuration not stated), for which the growth is 86%.

As for `COc1cc(/C=C/C(=O)c2ccc(NC(=O)CN3C(=O)NC(C)(c4ccccc4)C3=O)cc2)cc(OC)c1OC` (configuration not stated), the growth is 34.6%. With `O=C(O)CCCCCCCCCCN1C(=O)/C(=C/c2cnc(-c3ccc(Cl)cc3)s2)SC1=S` the figure was 56.9%; with `O=C(Nc1cccc(C(F)(F)F)c1)c1cncc(C#Cc2cnc3cccnn23)c1`, 56.3%. With `CC1(c2ccccc2)NC(=O)N(CC(=O)Nc2ccc(C(=O)/C=C/c3ccccc3)cc2)C1=O` (configuration not stated) the figure was 89.2%; with `CN1C(=O)N(C)C2SC(N/N=C/c3ccccc3F)=NC21` (configuration not stated), 86.7%. The value for `COc1ccccc1C(=O)NNC(=O)CSc1nc2c(c(=O)[nH]1)CCCC2` was 108%. In the case of `CCN1CCN(Cc2ccc(C(=O)Nc3cccc(-c4cn(-c5ccc6oc(=O)ccc6c5)nn4)c3)cc2C(F)(F)F)CC1`, the growth was -100% (active). The value for `COc1ccc(CN2[C@H](C(=O)NCc3ccc(C(=O)NO)cc3)Cc3c([nH]c4ccccc34)[C@H]2C2CC2)cc1` was 34.4%. `Cn1c(O)c(N=Nc2nc(-c3cc4ccccc4oc3=O)cs2)c2cc(Br)ccc21`: the growth is 86.5%.

For the compound `[2H]C([2H])([2H])Oc1ccc2ncc(C#Cc3cncc(C(=O)Nc4ccc(CN5CCN(C)CC5)c(C(F)(F)F)c4)c3)n2n1`, the growth is -92.9% (active). The value for `O=C(c1ccc(Cl)cc1)C1[C@H](c2ccccc2Br)[C@@H](c2ccccc2)NC12C(=O)Nc1ccc(Br)cc12` (some centres not stated) was 19.2%; that for `C=C(C)[C@@H]1CC[C@]2(COP(=O)(OCC)OCC)CC[C@]3(C)[C@H](CC[C@@H]4[C@@](C)(CCCN)[C@H](C(=C)C)CC[C@]43C)[C@@H]12` was 43.2%; that for `O=C(COc1ccc(NC(=O)Nc2ccc(Cl)cc2)cc1)N=Nc1c(O)[nH]c2ccc([N+](=O)[O-])cc12` was 69.4%. With `Cc1ccc(/C=C/C(=O)c2ccc(S(=O)(=O)NCCNc3nc(Nc4ccc(F)cc4)nc(N(C)C)n3)cc2)cc1` the figure was 39.2%.

In the case of `CCN1CCN(c2ccc(NC(=O)Nc3ccc(-c4cc(C(=O)NC(C)C)c5ncccc5n4)cc3)cc2C(F)(F)F)CC1`, the growth was -83.2% (active).

Take `CCOc1ccc(Nc2nc3ccccc3nc2Nc2ccc(OCC)cc2)cc1`: the growth was 107%. For the compound `O=C(c1ccc(Cl)cc1)C1[C@H](c2ccc(Br)cc2)[C@@H](c2ccccc2)NC12C(=O)Nc1ccc(Br)cc12` (some centres not stated), the growth is -91.2% (active). With `COc1cnc2c(c1)C(=O)c1c-2n(CCCNC(C)C)c(=O)c2cc(OC)c(OC)cc12` the figure was 70.8%; with `OCCCNc1oc(-c2ccccc2)nc1[P+](c1ccccc1)(c1ccccc1)c1ccccc1`, 26.2%.

The values are drawn from PubChem BioAssay (NCI).
